From the supplement of paper PMC9492666 come the findings set out here.

Structures can show the parent of a compound that is named as a salt.

What all share (details): 72 h
The test system of test [1] is HCC1937. Put plainly: relative cell viability, compound + RSL3, vs DMSO (fraction of DMSO control); higher = less growth inhibition.
In test [2] the test system is MDA-MB-231. Described as above.
The subject of test [3] is HCC1937. Put plainly: relative cell viability, compound alone, vs DMSO (fraction of DMSO control); higher = less growth inhibition.
The subject of test [4] is MDA-MB-231. The test is described as above.
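Wherever relative cell viability, compound + RSL3, vs DMSO is given: breast cancer cell viability read out with the CCK-8 kit after co-treatment of each compound with the ferroptosis inducer RSL3.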
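Wherever relative cell viability, compound alone, vs DMSO is given: viability read out with the CCK-8 kit in 96-well plates, screening a set of 303 compounds acting on lipid metabolism targets.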

`CC(O)(CC(=O)O)CC(=O)O` [Meglutol] + COC(=O)c1ccc([C@H]2c3[nH]c4ccccc4c3C[C@H](C(=O)OC)N2C(=O)CCl)cc1 [RSL3]: the relative cell viability worked out at 0.443 with HCC1937 [1] and 0.613 in the test on MDA-MB-231 [2].

For `COc1ccc(-c2coc3cc(O)cc(O)c3c2=O)cc1` [Biochanin A], the relative cell viability in the test with HCC1937 [3] stood at 0.813; in the test on MDA-MB-231 [4] it was 0.729.

As to `O=C(OC(C(F)(F)F)C(F)(F)F)N1CCC(C(O)(c2ccc3c(c2)OCO3)c2ccc3c(c2)OCO3)CC1` + COC(=O)c1ccc([C@H]2c3[nH]c4ccccc4c3C[C@H](C(=O)OC)N2C(=O)CCl)cc1 [RSL3], the relative cell viability with HCC1937 [1] and with MDA-MB-231 [2] was 0.551 throughout.

With `O=c1cc(-c2ccc(O)c(-c3c(O)cc(O)c4c(=O)cc(-c5ccc(O)cc5)oc34)c2)oc2cc(O)cc(O)c12` [Amentoflavone] + COC(=O)c1ccc([C@H]2c3[nH]c4ccccc4c3C[C@H](C(=O)OC)N2C(=O)CCl)cc1 [RSL3], the relative cell viability stood at 0.318 in the test on HCC1937 [1] and 0.496 in the test on MDA-MB-231 [2].

With `Oc1ccc(/C=C/c2cc(O)cc(O)c2)cc1` [Resveratrol] + COC(=O)c1ccc([C@H]2c3[nH]c4ccccc4c3C[C@H](C(=O)OC)N2C(=O)CCl)cc1 [RSL3], the relative cell viability in the test with HCC1937 [1] stood at 0.63; in the test with MDA-MB-231 [2], 0.508.

Turning to `N=C(N)NC(=N)NCCc1ccccc1` [Phenformin hydrochloride], the relative cell viability in the test with HCC1937 [3] is 0.76; with MDA-MB-231 [4], 0.868.

`CCCCCCCCCc1ccc(B(O)O)cc1` [4-Nonylphenylboronic acid]: the relative cell viability came to 1.01 in the test on HCC1937 [3] and 1.08 in the test on MDA-MB-231 [4].

Consider `CCCCCCCCCCCCCCCC(=O)NCCO` [Palmidrol], for which the relative cell viability was 1.39 in the test with HCC1937 [3] and 1.13 in the test with MDA-MB-231 [4].

Regarding `COc1cc(O)c2c(c1)O[C@H](c1ccc(O)cc1)CC2=O` [Sakuranetin] + COC(=O)c1ccc([C@H]2c3[nH]c4ccccc4c3C[C@H](C(=O)OC)N2C(=O)CCl)cc1 [RSL3], the relative cell viability in the test with HCC1937 [1] stood at 0.362; with MDA-MB-231 [2], 0.645.

For `CC(C)=CCC(O)C1=CC(=O)c2c(O)ccc(O)c2C1=O` (single isomer, unassigned; (+)) [(+)-Shikonin] + COC(=O)c1ccc([C@H]2c3[nH]c4ccccc4c3C[C@H](C(=O)OC)N2C(=O)CCl)cc1 [RSL3], the relative cell viability with HCC1937 [1] worked out at 0.0766; in the test on MDA-MB-231 [2], 0.132.

As to `CC(C)OC(=O)C(C)(C)Oc1ccc(C(=O)c2ccc(Cl)cc2)cc1` [Fenofibrate], the relative cell viability with HCC1937 [3] was found to be 1.16; in the test with MDA-MB-231 [4] it was 0.955.

In the case of `c1ccc([C@H]2CN3CCSC3=N2)cc1` [Levamisole hydrochloride] + COC(=O)c1ccc([C@H]2c3[nH]c4ccccc4c3C[C@H](C(=O)OC)N2C(=O)CCl)cc1 [RSL3], the figures for the relative cell viability with HCC1937 [1] and with MDA-MB-231 [2] were 0.704 and 0.53, respectively.

`O=c1oc2ccccc2cc1O` [3-Hydroxycoumarin]: the relative cell viability in the test on HCC1937 [3] stood at 1.02; in the test with MDA-MB-231 [4], 1.05.

As for `O=C(Nc1ccccc1)c1cc([N+](=O)[O-])ccc1Cl`, the relative cell viability in the test on HCC1937 [3] stood at 1.08; with MDA-MB-231 [4], 1.03.

For the compound `CCCc1cc(-c2nc(-c3ccc(NS(C)(=O)=O)cc3)cs2)ccn1` + COC(=O)c1ccc([C@H]2c3[nH]c4ccccc4c3C[C@H](C(=O)OC)N2C(=O)CCl)cc1 [RSL3], the relative cell viability in the test on HCC1937 [1] turned out to be 0.322; with MDA-MB-231 [2], 0.551.

In the case of `COc1cccc(CNc2ccc(S(=O)(=O)Nc3nc4ccccc4s3)cc2)c1O`, the figures for the relative cell viability in the test with HCC1937 [3] and in the test on MDA-MB-231 [4] were 1.01 and 0.975, respectively.

For the compound `CC(C)=CCC[C@](C)(O[C@@H]1O[C@H](CO)[C@@H](O)[C@H](O)[C@H]1O)[C@H]1CC[C@]2(C)[C@@H]1[C@H](O)C[C@@H]1[C@@]3(C)CC[C@H](O[C@@H]4O[C@H](CO)[C@@H](O)[C@H](O)[C@H]4O[C@@H]4O[C@H](CO)[C@@H](O)[C@H](O)[C@H]4O)C(C)(C)[C@@H]3CC[C@]12C` [Ginsenoside Rd] + COC(=O)c1ccc([C@H]2c3[nH]c4ccccc4c3C[C@H](C(=O)OC)N2C(=O)CCl)cc1 [RSL3], the values for the relative cell viability with HCC1937 [1] and in the test with MDA-MB-231 [2] were 0.616 and 0.478, respectively.

In the case of `CCCCCCCCCCC[C@@H](C[C@@H]1OC(=O)[C@H]1CCCCCC)OC(=O)[C@H](CC(C)C)NC=O` [Orlistat] + COC(=O)c1ccc([C@H]2c3[nH]c4ccccc4c3C[C@H](C(=O)OC)N2C(=O)CCl)cc1 [RSL3], the results for the relative cell viability in the test on HCC1937 [1] and in the test on MDA-MB-231 [2] were 0.572 and 0.167, respectively.

Regarding `CCCc1c(-c2ccccc2)[nH]n(-c2ccccn2)c1=O` [APX-115 free base], the relative cell viability with HCC1937 [3] came to 0.838; in the test on MDA-MB-231 [4], 0.835.

With `C[C@H](CCCC(C)(C)O)[C@H]1CC[C@H]2[C@@H]3CC=C4C[C@@H](O)CC[C@]4(C)[C@H]3CC[C@]12C` [25-Hydroxycholesterol], the relative cell viability is 0.982 in the test on HCC1937 [3] and 0.89 with MDA-MB-231 [4].

For `NC(=O)c1cnccn1` [Pyrazinamide] + COC(=O)c1ccc([C@H]2c3[nH]c4ccccc4c3C[C@H](C(=O)OC)N2C(=O)CCl)cc1 [RSL3], the relative cell viability was 0.607 in the test with HCC1937 [1] and 0.558 with MDA-MB-231 [2].

Regarding `C[C@H]1N=C(N(C)C)N=C(N)N1` [Imeglimin hydrochloride], the relative cell viability stood at 0.912 in the test with HCC1937 [3] and 0.838 in the test with MDA-MB-231 [4].
